# PubChem BioAssay (NCATS)
# Results filed as inconclusive are left out. Active and inactive are the calls of the source. Calls come from the whole dose curve; as a rule, active = well fitted inhibition curve with a large enough effect; inconclusive = small, poorly fitted or top-dose-only effect; inactive = flat fitted curve, though single readings scatter. Where a SMILES comes first, the peptide text is derived from it. Bridges are numbered along the chain shown (N, C = ends). [ ]: non-standard residue; d: D form. hArg = N=C(N)NCCCC[C@H](N)C(=O)O; Mpa = O=C(O)CCS
# Experiment: qHTS to identify inhibitors of the type 1 interferon - major histocompatibility complex class I in skeletal muscle: primary screen against the NCATS Pharmaceutical Collection (AID 1347407)
# Conditions: human skeletal muscle cells, IFN-b-induced MHC-I HiBiT luminescence, 24 h; series mostly up to 45.9 µM; activity change, negative = inhibition: at the top concentration
# How it was run: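 Immortalized human myoblasts (C25cl48) with HiBiT knocked into endogenous HLA-B*08:01 were stimulated with 4 ng/ml IFN-beta and treated with compounds (8-point, 1:5, top 46 uM final) for 24 h at 37 C; HiBiT lytic luminescence read.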
# % is set by controls: 0 for no effect and ±100 for the full control effect.
row,Structure (SMILES),"activity change, negative = inhibition"
1,OC[C@@H](O)[C@@H](O)[C@H](O)[C@H](O)CO,-0.661% (inactive)
2,Cc1[nH]c(C)c(Cl)c(=O)c1Cl,-1.77% [at 19 µM] (inactive)
3,NC(=O)[C@@H]1CSSCCC(=O)N[C@@H](CCCCN=C(N)N)C(=O)NCC(=O)N[C@@H](CC(=O)O)C(=O)N[C@@H](Cc2c[nH]c3ccccc23)C(=O)N2CCC[C@H]2C(=O)N1 ([Mpa][hArg]GDWPC-NH2; disulfide 1-7),0.19% (inactive)
4,C=CCN1C[C@H](C(=O)N(CCCN(C)C)C(=O)NCC)C[C@@H]2c3cccc4[nH]cc(c34)C[C@H]21,-1.8% (inactive)
5,OC(CCN1CCCC1)(c1ccccc1)C1CCCCC1 (configuration not stated),22.4% (inactive)
6,Cc1ncc(CO)c(CN)c1O,3.3% (inactive)
7,CN(C/C=C/C#CC(C)(C)C)Cc1cccc2ccccc12,-2.41% (inactive)
8,O=C(O)Cn1c(C(=O)Nc2nc(-c3ccccc3Cl)cs2)cc2ccccc21,-4.52% (inactive)
9,NC(N)=NCCN1CCCCCCC1,-12.2% [at 0.727 µM] (inactive)
10,O=C(O)c1ccc[n+]([O-])c1,2.07% (inactive)
11,CN[C@@H]1[C@H](O)[C@H](NC)[C@H]2O[C@@]3(O)C(=O)C[C@@H](C)O[C@H]3O[C@@H]2[C@H]1O,-11.8% (inactive)
12,O[C@@H]1CO[C@H]2[C@@H]1OC[C@@H]2O,12.5% (inactive)
13,CC[C@H](C)[C@H](N)C(=O)O,-0.965% (inactive)
14,CCCCCCCCCCOc1cc2c(=O)c(C(=O)OCC)c[nH]c2cc1OCC,0.347% [at 3.83 µM] (inactive)
15,COC(=O)c1cccnc1,-0.92% (inactive)
16,NS(=O)(=O)c1ccc(C(=O)O)cc1,14.2% (inactive)
17,O=C1C(c2[nH]c3ccccc3c2O)=Nc2ccccc21,-4.06% (inactive)
